According to PubChem BioAssay:
Active and inactive are the calls of the source.

Experiment: PSAC antagonists in infected red cells, primary screen, cell-based, P. falciparum Indochina, OD700, 18 h (AID 1157)
Conditions: P. falciparum Indochina infected erythrocytes, osmotic lysis OD700, 18 h; higher = more signal, called active from +8 up or from −8 down

z-score, inactive:
CC(C)C(=C=CC[C@H](O)c1ccccc1OCCO)C[C@H](O)COCc1ccccc1 1.21
CC(C)NC(=O)[C@@]1(c2ccc([N+](=O)[O-])cc2)CC(=O)N(CC23CC4CC(CC(C4)C2)C3)[C@@H]1c1ccc(CO)cc1 0.204
CC(C)=C1C(=O)C(c2ccccc2)=C2CN3C(=O)N(CCc4ccccc4)C(=O)[C@]3(C)[C@H]21 1.62
COCCCNC(=O)[C@@]1(CCS(=O)(=O)c2ccccc2)COC(c2ccc(OCCCO)cc2)=N1 4.31
CC(C)(C)N1CC=CC23O[C@@H]4C=CCOC(=O)[C@@H]4[C@H]2C(=O)N(CCO)[C@@H]3C1=O (stereo partly specified) 0.526
CN(C)CCCCNC(=O)[C@H]1C[C@H]2C(=O)NCC(=O)N2[C@H]1c1ccc(O)cc1 0.3
CC(C)C(O)C1C=CC2C(=O)NC(=O)C2N1Nc1ccccn1 (stereo unspecified) 0.826
O=C1C2C=CC(C(O)c3ccc([N+](=O)[O-])cc3)N(Nc3ccccc3F)C2C(=O)N1c1ccccc1 (stereo unspecified) 0.586
CN(C)CCCC[C@@H]1NC(=O)[C@@H]2C[C@H](C(=O)NCCCCCN)[C@H](c3cccc(OCCO)c3)N2C1=O -2.07
CC1CC/C=C\[C@H]2OC34C=CCN(Cc5ccccc5)C(=O)[C@H]3N(CCCCCCO)C(=O)[C@@H]4C2C(=O)O1 (stereo partly specified) 0.111

z-score, active:
[N-]=[N+]=Nc1ccccc1[C@H]1OC(c2ccc(OCCCO)cc2)=N[C@@]1(Cc1ccccc1)C(=O)NCC(O)CO (stereo partly specified) 8.56
